Reference: PubChem BioAssay (NCI)
About 83,000 compounds went through this panel and 20% of them were active in at least one assay; those are over-represented in the sample as a whole.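 Cells were grown in 96-well plates and exposed to the test compound at a single concentration for 48 hours; results are reported as percent growth, with values below 10 considered active.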 A number with no mark means an inactive call. Activity calls are given as the source filed them.

system: OVCAR-4 ovarian; experiment: NCI-60 one-dose screen, 48 h (100 = growth as untreated, 0 = no growth, -100 = all killed); details: 10 µM

Going from `N#Cc1ccc(-c2nn(-c3ccc(C(=O)O)cc3)cc2CNc2ccc(Oc3ccccc3)cc2)cc1` to `CC(C)(C)c1ccc(NCc2cn(-c3ccc(C(=O)O)cc3)nc2-c2ccc(C#N)cc2)cc1`, the growth falls from 73.7% to 36.7%.

First: COc1cc2c(cc1OC)CN(CCCCOc1cc(O)c3c(=O)cc(-c4ccccc4)oc3c1)CC2
Second: COc1cc2c3c(n(CCCn4ccnc4)c(=O)c2cc1OC)-c1nc2c(cc1C3=O)OCO2
The growth of the first is lower: 30% for the first, 80.9% for the second.

First: Cc1cc(=O)oc2cc(OCCCCOc3ccc(/C=C/C(=O)Nc4ccc(F)c(Cl)c4)cc3)ccc12
Second: Cc1cccc(NC(=O)CSc2nc3ccc(F)cc3c(=O)n2-c2ccc(Cl)cc2)c1C
The growth of the first is lower: 37.9% for the first, 67.7% for the second.

First: COc1ccc(CN2[C@@H](C(=O)NCc3ccc(C(=O)NO)cc3)Cc3c([nH]c4ccccc34)[C@@H]2C2CC2)cc1
Second: Cc1ccc2nc(COc3ccc(C(=O)NNC(=S)NC(=O)c4ccccc4)cc3)[nH]c2c1
The growth of the first is lower: 35.6% for the first, 57.3% for the second.

Going from `COC(=O)c1c(C(=O)OC)c2n(c1C)[C@@H]([C@@H](C)[C@H]1CC[C@H]3[C@@H]4CCC5=CC(=O)CC[C@]5(C)[C@H]4CC[C@]13C)SC2` to `CC(C)C1=C[C@@]23CC[C@@H]4[C@](C)(CCC[C@]4(C)C(=O)NCc4ccccc4)[C@H]2C[C@@H]1[C@H]1C(=O)CCC(=O)[C@H]13`, the growth rises from 38.5% to 47.3%.

Going from `O=C1CCC(N2Cc3cc(CC(=O)Nc4ccc(N5CCCCC5)cc4)ccc3C2=O)C(=O)N1` (stereo not given) to `COc1ccc2c(c1)N=C(C(=O)O)/C2=C/c1sc(Nc2ccc(O)cc2)nc1O`, the growth rises from 31.1% to 74.7%.

Compared with `Nc1nc(Nc2ccccc2)nn1Cc1c(Cl)cccc1Cl`, `COc1ccc(-c2c(N)c(=O)n(C)c3ccccc23)cc1` is higher in growth: 39.7% for the first, 56.5% for the second.

Going from `Cc1ccc(/C(N)=N/c2sc(-c3ccccc3)nc2-c2ccccc2)cc1` to `O=S(=O)(Nc1ncccn1)c1ccc(-n2c(-c3ccc(Br)cc3)nc(-c3ccccc3)c2-c2ccccc2)cc1`, the growth falls from 72% to 57.7%.

First: O=S(=O)(Nc1ncccn1)c1ccc(-n2c(-c3ccccc3)nc(-c3ccccc3)c2-c2ccccc2)cc1
Second: CN(CCO)c1oc(-c2ccccc2)nc1[P+](c1ccccc1)(c1ccccc1)c1ccccc1
The growth of the first is higher: 94.1% for the first, 15.1% for the second.

Going from `Cc1ccc(C(=O)NNC(=O)CSc2nc3ccccc3c(=O)[nH]2)cc1` to `COc1ccccc1C(=O)NNC(=O)CSc1nc2c(c(=O)[nH]1)CCCC2`, the growth rises from 104% to 105%.

Compared with `COc1cc(OC(F)(F)F)ccc1C(=O)Nc1sc2c(c1C#N)CCC(=O)C2`, `COc1ccc(C(=O)Nc2sc3c(c2C#N)CCC(=O)C3)cc1C(F)(F)F` is lower in growth: 62.1% for the first, 21.7% for the second.

First: CN(C)c1nc(NCCNS(=O)(=O)c2ccc(C(=O)/C=C/c3ccccc3)cc2)nc(Nc2ccc(F)cc2)n1
Second: C=CCn1c(SCC(=O)Nc2ccc(C(=O)/C=C/c3ccccc3)cc2)nnc1-c1c[nH]c2ccccc12
The growth of the first is lower: 25.2% for the first, 61.9% for the second.

Compared with `CCOC(=O)C1=C(N)N(c2ccccc2)C2=C(C(=O)CC(C)(C)C2)C1c1ccccc1OC` (stereo not given), `CCOC(=O)C1=C(N)N(c2ccccc2)C2=C(C(=O)CC(C)(C)C2)C1c1ccc(Cl)cc1` (stereo not given) is lower in growth: 102% for the first, 29.3% for the second.

Going from `Brc1ccc(N/N=C/c2c[nH]c3ccccc23)nc1` to `COc1cc2c(cc1OC)/C(=C\c1sc(Nc3ccc(O)cc3)nc1O)C(C(=O)O)=N2`, the growth rises from 41.5% to 54%.

Going from `C/C(=C\CSc1ccccc1C(=O)O)CCCC(C)CCCC(C)CCCC(C)C` (stereo not given) to `CC[C@]12C=CCN3CC[C@@]4(c5cc(C#CCNc6ccc(C)c(Nc7nccc(-c8cccnc8)n7)c6)c(OC)cc5N(C)[C@H]4[C@@](O)(C(=O)OC)[C@@H]1OC(C)=O)C32` (stereo not given in full), the growth falls from 57.3% to 41.4%.

`Cn1cc(-c2cc(N)n3nc(-c4c[nH]c5ccc(Br)cc45)cc3n2)c2cc(Br)cnc21` was tested, and the growth was -41.1% (active).
With `COc1ccc(C(=O)CSc2nnc(-c3c[nH]c4ccccc34)n2-c2ccccc2)cc1` the growth was 0.569% (active).
In the case of `Cc1ccc2nc(COc3ccc(C(=O)NNC(=S)NCCc4ccccc4)cc3)[nH]c2c1`, the growth is reported as -4.14% (active).
With `CCCn1c(=O)c2[nH]c(-c3ccc(OCc4nc5ccc(C)cc5[nH]4)cc3)nc2n(CCC)c1=O` the growth was 0.252% (active).
For `CN(C)c1ccc(/C=C/c2nc3ccccc3c(=O)n2CC(=O)Nc2ccc(Cl)cc2)cc1`, the growth was 7.27% (active).
For `COc1ccc(Nc2nc(N)n(Cc3cccc(Br)c3)n2)cc1`, the growth was 7.22% (active).
`N#Cc1c(NC(=O)c2ccc(C(F)(F)F)c(Cl)c2)sc2c1CCC(=O)C2` was tested, and the growth was -21.1% (active).
For `CN1CCN(c2ccc(C(=O)/C=C/c3cc(C(F)(F)F)ccc3Cl)cc2)CC1`, the growth was -36.5% (active).
`CN1CCN(Cc2ccc(C(=O)Nc3cccc(Nc4ccc5c(O)cccc5n4)c3)cc2C(F)(F)F)CC1` was tested, and the growth was -13.1% (active).
In the case of `CCOc1ccc(/C=N/NC(=O)Cn2nc(Cc3ccc([N+](=O)[O-])cc3)c3onc(C)c3c2=O)cc1`, the growth is reported as -34.8% (active).
